# According to the supplement of paper PMC8728848:
# About 410 targets per protein were measured; listed, in parts, are those with the strongest signals and a random draw of the rest.
# Assays:
# Assay in all cases: glycan array binding signal (z-score within array); higher = stronger binding
# Conditions in all cases: glycan notation: IUPAC condensed, linker removed
# [1] = molecular target: Fuc(a1-2)[Gal(a1-3)]Gal(b1-4)Glc
# In short: (§1)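 Arrays were curated from the Consortium for Functional Glycomics database, 3228 in total, and kept only where the protein sequence was available. Binding is expressed as a within-array Z-score. This score was averaged across arrays of the same protein sequence at different concentrations or buffers and across linkers, and negative values can be read as non-binding.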
# [2] = molecular target: Fuc(a1-3)[Gal(b1-4)]GlcNAc
# In short: as §1
# [3] = molecular target: Gal(a1-6)Glc
# In short: as §1
# [4] = molecular target: Gal(b1-3)Gal
# In short: as §1
# [5] = molecular target: Gal(b1-3)GalNAc(b1-3)Gal(b1-4)GlcNAc
# In short: as §1
# [6] = molecular target: Gal(b1-3)GalNAc(b1-4)[Neu5Ac(a2-3)]Gal(b1-4)Glc
# In short: as §1
# [7] = molecular target: Gal(b1-4)GlcNAc(b1-6)[Gal(b1-3)]GalNAc
# In short: as §1
# [8] = molecular target: Gal3S(b1-3)GalNAc
# In short: as §1
# [9] = molecular target: Gal3S(b1-4)Glc
# In short: as §1
# [10] = molecular target: Gal3S(b1-4)Glc6S
# In short: as §1
# [11] = molecular target: GalNAc(b1-3)Gal(a1-4)Gal(b1-4)GlcNAc
# In short: as §1
# [12] = molecular target: GalNAc(b1-4)GlcNAc
# In short: as §1
# [13] = molecular target: Man(a1-2)Man(a1-3)[Man(a1-3)[Man(a1-6)]Man(a1-6)]Man(b1-4)GlcNAc(b1-4)GlcNAc
# In short: as §1
# [14] = molecular target: Man(a1-3)[Man(a1-6)]Man(a1-6)[Man(a1-3)]Man(b1-4)GlcNAc(b1-4)GlcNAc
# In short: as §1
# [15] = molecular target: Neu5Ac(a2-3)Gal(b1-3)GalNAc(b1-3)Gal(a1-4)Gal(b1-4)Glc
# In short: as §1
# [16] = molecular target: Neu5Ac(a2-3)Gal(b1-3)[Neu5Ac(a2-6)]GalNAc
# In short: as §1
# [17] = molecular target: Neu5Ac(a2-3)Gal(b1-4)Glc
# In short: as §1
# [18] = molecular target: Neu5Ac(a2-3)Gal(b1-4)GlcNAc6S
# In short: as §1
# [19] = molecular target: Neu5Ac(a2-3)GalNAc
# In short: as §1
# [20] = molecular target: Neu5Ac9Ac(a2-6)Gal(b1-4)GlcNAc
# In short: as §1
binder,measurement,setting,value
"EcCDA (Encephalitazoon cuniculi), Q8SU65 (protein) MLLCLLYFTSSWCSGSDVPDVCTNSGMIAINFVDGPVRGVTDRILNTLDELGVKATFSFTVNQKAVGNVGQLYRRAVEEGHNVALRVDPSMDEGYQCLSQDALENNVDREIDTIDGLSGTEIRYAAVPICNGQVNSEMYNILTERGVLPVGYTFCPYDYDDPVGEFESMIEGSDPKHHSFIILMHDGQEADTSRLENMVKIGKDKGYRFVNMDECLQGYKGAPGDPELSLRGKGVESIGKGFLPFFLMMLVRLL",glycan array binding signal (z-score),[1],2.96
same,glycan array binding signal (z-score),[2],-0.055
same,glycan array binding signal (z-score),[3],3.02
same,glycan array binding signal (z-score),[4],-0.337
same,glycan array binding signal (z-score),[5],-0.363
same,glycan array binding signal (z-score),[6],-0.234
same,glycan array binding signal (z-score),[7],-0.1
same,glycan array binding signal (z-score),[8],0.115
same,glycan array binding signal (z-score),[9],0.022
same,glycan array binding signal (z-score),[10],5.58
same,glycan array binding signal (z-score),[11],1.6
same,glycan array binding signal (z-score),[12],-0.289
same,glycan array binding signal (z-score),[13],-0.2
same,glycan array binding signal (z-score),[14],-0.34
same,glycan array binding signal (z-score),[15],-0.476
same,glycan array binding signal (z-score),[16],-0.318
same,glycan array binding signal (z-score),[17],-0.322
same,glycan array binding signal (z-score),[18],-0.284
same,glycan array binding signal (z-score),[19],0.071
same,glycan array binding signal (z-score),[20],4.58
